Results reported in PMC5540273 (PLoS ONE, 2017).

Experiments:
Conditions in all cases: concentration: 1 μM, replicates: in singlicate; n = 1
CSF1R = tested on: CSF1R
CSK = tested on: CSK
CSNK1A1L = tested on: CSNK1A1L
CSNK1A1 = tested on: CSNK1A1
CSNK1D = tested on: CSNK1D
CSNK1E = tested on: CSNK1E
CSNK1G1 = tested on: CSNK1G1
CSNK1G2 = tested on: CSNK1G2
CSNK1G3 = tested on: CSNK1G3
CSNK2A1 = tested on: CSNK2A1
CSNK2A2 = tested on: CSNK2A2
CTK = tested on: T1, CTK
T1 construct: gene MATK

DAPK1 = tested on: DAPK1
DAPK2 = tested on: DAPK2
DAPK3 = tested on: DAPK3
DCAMKL1 = tested on: T2, DCAMKL1
T2 construct: gene DCLK1

DCAMKL2 = tested on: T3, DCAMKL2
T3 construct: gene DCLK2

DCAMKL3 = tested on: T4, DCAMKL3
T4 construct: gene DCLK3

DDR1 = tested on: DDR1
DDR2 = tested on: DDR2
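Further: KINOMEscan kinase panel screen.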

Structure (SMILES) | %Inh (CSF1R) [%] | %Inh (CSK) [%] | %Inh (CSNK1A1L) [%] | %Inh (CSNK1A1) [%] | %Inh (CSNK1D) [%] | %Inh (CSNK1E) [%] | %Inh (CSNK1G1) [%] | %Inh (CSNK1G2) [%] | %Inh (CSNK1G3) [%] | %Inh (CSNK2A1) [%] | %Inh (CSNK2A2) [%] | %Inh (CTK) [%] | %Inh (DAPK1) [%] | %Inh (DAPK2) [%] | %Inh (DAPK3) [%] | %Inh (DCAMKL1) [%] | %Inh (DCAMKL2) [%] | %Inh (DCAMKL3) [%] | %Inh (DDR1) [%] | %Inh (DDR2) [%]
COc1cc2ncn(-c3cc(OCc4ccncc4)c(C(N)=O)s3)c2cc1OC [GSK336313] | 15 | 0 | 2 | 0 | 8 | 29 | 0 | 0 | 30 | 2 | 29 | 0 | 8 | 0 | 10 | 4 | 0 | 55 | 0 | 0
O=c1cc(N2CCOCC2)nc2n(Cc3ccc(F)c(Cl)c3)ccn12 [GSK2297099] | 26 | 13 | 6 | 0 | 9 | 52 | 12 | 0 | 34 | 1 | 6 | 0 | 23 | 0 | 23 | 0 | 0 | 0 | 10 | 0
COc1cc2ncn(-c3cc(OCc4ccncc4Br)c(C(N)=O)s3)c2cc1OC [GW854278] | 0 | 6 | 10 | 0 | 8 | 0 | 18 | 0 | 0 | 0 | 18 | 45 | 28 | 18 | 6 | 0 | 2 | 0 | 0 | 0
Nc1n[nH]c2ncc(-c3ccccc3)cc12 [SB-517081] | 47 | 0 | 9 | 0 | 30 | 15 | 68 | 0 | 6 | 0 | 11 | 0 | 12 | 0 | 29 | 13 | 13 | 22 | 0 | 23
O=C(Nc1n[nH]c2cc(-c3ccccc3F)ccc12)C1CC1 [SB-733371] | 0 | 0 | 15 | 0 | 0 | 14 | 0 | 0 | 10 | 3 | 0 | 3 | 0 | 0 | 0 | 16 | 0 | 0 | 0 | 6
Nc1ncnc2c1ncn2-c1ccc(Cl)cc1 [AH2635] | 11 | 0 | 12 | 0 | 9 | 46 | 0 | 0 | 17 | 0 | 1 | 0 | 0 | 0 | 0 | 10 | 0 | 0 | 0 | 21
CCc1ccc(-c2ccc3c(c2)-c2nn(C)cc2S(=O)(=O)N3C)cc1 | 0 | 2 | 0 | 2 | 0 | 0 | 0 | 7 | 0 | 0 | 0 | 0 | 25 | 0 | 9 | 22 | 0 | 0 | 0 | 41
Nc1nccc2scc(-c3ccc4c(c3)CCN4C(=O)Cc3ccccc3)c12 [GSK2576924] | 78 | 0 | 0 | 0 | 13 | 6 | 7 | 0 | 26 | 5 | 13 | 0 | 12 | 3 | 21 | 16 | 0 | 27 | 43 | 3
